# Assay results taken from PubChem BioAssay.
# Unmarked numbers belong to inactive results.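 Rule for the calls: active = inhibition at or above 50% relative to wild type and mutant plate controls; inactive = inhibition below 50%.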
# Assay: loss of swimming-algae plug formation – whole organism, Chlamydomonas reinhardtii, WT vs cilia-less mutant, absorbance, 96-well, primary screen (AID 463189);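 note: 0% = wild type cc124 cells in DMSO and 100% = ciliumless bld1 mutant cells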
# Conditions: Chlamydomonas reinhardtii gravitaxis, OD600 absorbance, 2 days; at 10 µM; active compounds read high
row,Structure (SMILES),inhibition
1,COc1ccccc1N1CCN(CCCCN2C(=O)c3ccccc3C2=O)CC1,1.35%
2,Nc1nc(Cl)nc2c1ncn2[C@@H]1O[C@H](CO)[C@H](O)C1O (stereo partly drawn),1.82%
3,NCCNC(=O)c1ncsc1-c1cccc(F)c1,0.32%
4,Nc1ccc(S(=O)(=O)Nc2ccnn2-c2ccccc2)cc1,-0.772%
5,CN1C(=O)CC[C@H]1c1cccnc1,4.07%
6,CC1=C(/C=C/C(C)=C/C=C/C(C)=C/C(=O)Nc2ccc(O)cc2)C(C)(C)CCC1,1.68%
7,COc1[nH]c2ccc(F)cc2c1C(=O)OCC1CCN(CCNS(C)(=O)=O)CC1,-12.7%
8,NC(N)=NCc1cccc(I)c1,4.17%
9,CC(C)C[C@H](N)CSSC[C@@H](N)CC(C)C,6.54%
10,O=C1Nc2ccc(I)cc2/C1=C/c1cc(Br)c(O)c(Br)c1,-6.77%
11,CC(=O)c1ccc(S(=O)(=O)NC(=O)NC2CCCCC2)cc1,-5.49%
12,COc1nc(C)nc(Cl)c1NC1=NCCN1,1.2%
13,Cn1cc(C(F)(F)F)nc1-c1ccc(OCC(O)CNCCOc2ccc(O)c(C(N)=O)c2)cc1 (stereo not drawn),-6.96%
14,CCOC(=O)c1ncn2c1CN(C)C(=O)c1cc(F)ccc1-2,1.79%
15,CCCCCC(O)CCCC(=O)O (stereo not drawn),-1.48%
16,Clc1ccc(N2CCN(Cc3c[nH]c4ncccc34)CC2)cc1,5.9%
17,CC(C)(C)NCC(O)COc1nsnc1N1CCOCC1 (stereo not drawn),-8.84%
18,CN1CCc2cc(Cl)c(O)cc2[C@@H](c2ccccc2)C1,5.1%
19,CC(=O)O[C@]1(C(C)=O)CC[C@H]2[C@@H]3C=C(Cl)C4=CC(=O)[C@@H]5C[C@@H]5[C@]4(C)[C@H]3CC[C@@]21C,6.43%
20,Cc1cc(NC(=O)Nc2ccc3c(ccn3C)c2)sn1,5.1%
21,NCC(O)(CS(=O)(=O)O)c1ccc(Cl)cc1 (stereo not drawn),30.8%
22,CNCCNS(=O)(=O)c1cccc2cnccc12,5.09%
23,COc1cc2ncnc(Nc3cccc(Cl)c3)c2cc1OC,-7.15%
